Records with an inconclusive call do not appear. A call without a number means that no potency is given here. Unmarked numbers belong to inactive results. Active and inactive are the calls of the source. Unless noted, calls come from the whole dose curve; as a rule, active = well fitted curve in the direction sought with a large enough effect in the repeat runs; inconclusive = weak or mixed curves; inactive = no such curve, though single readings can be large; an effect the other way counts as inactive or inconclusive.
How the values were obtained:
[1] = qHTS assay to identify small molecule agonists of the peroxisome proliferator-activated receptor delta (PPARd) signaling pathway - cell viability counter screen (AID 743211); note: nearly all actives have a fitted effect of over 55% in size
In short: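 qHTS cell viability: PPARd-bla HEK293H; 17 h cpd, 37C; CellTiter-Glo, luminescence at 30 min RT.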

[2] = qHTS assay to identify small molecule antagonists of the peroxisome proliferator-activated receptor delta (PPARd) signaling pathway - cell viability counter screen (AID 743213); note: nearly all actives have a fitted effect of over 50% in size
In short: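 Viability counter-screen, qHTS format: PPARd-bla HEK293H, L165041 300 nM final, 17 h compound exposure at 37 C, CellTiter-Glo luminescence after 30 min RT.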

[3] = target: Bile acid receptor (Homo sapiens) (UniProt Q96RI1); test: qHTS assay to identify small molecule antagonists of the farnesoid-X-receptor (FXR) signaling pathway (AID 743217; active = well fitted inhibition curve with a large enough effect in the signal ratio in the repeat runs, not every such curve was filed as active; the % refers to the signal ratio)
In short: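 HEK 293T FXR-UAS-bla, 5000 cells/well; compound + CDCA 50 uM final; 16 h, 37 °C; B/G FRET substrate 2 h RT; fluorescence.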

[4] = qHTS assay to identify small molecule agonists of the farnesoid-X-receptor (FXR) signaling pathway - cell viability counter screen (AID 743218); note: nearly all actives have a fitted effect of over 45% in size
In short: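 HEK 293T FXR-bla cells; 5 h pre-incubation, 16 h compound exposure at 37 C; LiveBLAzer substrate 2 h RT, then CellTiter-Glo 30 min RT, luminescence.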

[5] = target: Bile acid receptor (Homo sapiens) (UniProt Q96RI1); test: qHTS assay to identify small molecule agonists of the farnesoid-X-receptor (FXR) signaling pathway (AID 743220; active = well fitted activation curve with a large enough effect in the signal ratio in the repeat runs, not every such curve was filed as active; the % refers to the signal ratio)
In short: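 Beta-lactamase reporter under UAS control in GeneBLAzer FXR HEK 293T cells (5000/well) measured with LiveBLAzer FRET substrate after 2 h at room temperature. Compound exposure lasted 16 h at 37C.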

[6] = qHTS assay to identify small molecule antagonists of the farnesoid-X-receptor (FXR) signaling pathway - cell viability counter screen (AID 743221; active = well fitted cell-killing curve with a large enough effect in the repeat runs, not every such curve was filed as active; note: nearly all actives have a fitted effect of over 50% in size; note: potency is the fitted concentration of half-maximal effect)
In short: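 After a 5 h settling period, FXR-bla HEK 293T cells receive compound and chenodeoxycholic acid (50 uM final) and incubate 16 h at 37 C; CellTiter-Glo luminescence, read after 30 min at room temperature, reports cell viability.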

[7] = qHTS assay to identify small molecule agonists of the vitamin D receptor (VDR) signaling pathway - cell viability counter screen (AID 743224); note: series mostly up to about 63 µM; nearly all actives have a fitted effect of over 50% in size
In short: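 Luminescence from CellTiter-Glo, read after 30 min at room temperature, reports viability of VDR-bla cells treated with compounds for 16 h at 37C in the wells used for the beta-lactamase FRET read.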

[8] = qHTS assay to identify small molecule antagonists of the vitamin D receptor (VDR) signaling pathway - cell viability counter screen (AID 743225); note: nearly all actives have a fitted effect of over 50% in size
In short: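 Parallel cytotoxicity test: VDR-UAS-bla HEK 293T, 3 nM (final) 1-alpha,25-dihydroxyvitamin D3 with test compound, 16 h, 37C. Endpoint is CellTiter-Glo luminescence in the same wells.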

[9] = qHTS assay to identify small molecule agonists of the NFkB signaling pathway (AID 1159509; active = well fitted curve in the direction sought with a large enough effect in the signal ratio in the repeat runs, not every such curve was filed as active; the % refers to the signal ratio; note: series mostly up to about 61 µM)
In short: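 ME-180 NFkB-bla, 2,000 cells/well, overnight plating; cpd pinned in DMSO, 5 h 37 C; B/G FRET substrate 1.5 h RT; ex 405, em 460/530 nm.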

[10] = qHTS assay to identify small molecule agonists of the endoplasmic reticulum stress response signaling pathway (AID 1159516; active = well fitted activation curve with a large enough effect in the signal ratio in the repeat runs, not every such curve was filed as active; the % refers to the signal ratio)
In short: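 Read-out is beta-lactamase cleavage of a FRET substrate (405 nm excitation; 460 and 530 nm emissions) in ESRE-bla HeLa cells after a 5 hr compound exposure at 37 C. Substrate incubation ran 2 hr at room temperature.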

[11] = qHTS assay to identify small molecule agonists of the endoplasmic reticulum stress response signaling pathway - cell viability counter screen (AID 1159517; calls by dose curve)
In short: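 ESRE-bla HeLa cells, 1,500 per well, seeded overnight then treated with compounds for 5 hr at 37 C. After the beta-lactamase read, viability in the same wells is measured by CellTiter-Glo luminescence after 30 min at room temperature.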

[12] = qHTS assay to identify small molecule antagonists of the retinoid-related orphan receptor gamma (ROR-gamma) signaling pathway - cell viability counter screen (AID 1159520); note: nearly all actives have a fitted effect of over 50% in size; note: potency is the fitted concentration of half-maximal effect
In short: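 Tet-on ROR gamma CHO cells were given compounds for 2 hr, then doxycycline hyclate at 1 uM final, and incubated 16 hr at 37 C. Viability was measured as ATP content by CellTiter-Glo luminescence.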

[13] = target: Nuclear receptor ROR-gamma (Homo sapiens) (UniProt P51449); test: qHTS assay to identify small molecule antagonists of the retinoid-related orphan receptor gamma (ROR-gamma) signaling pathway (AID 1159521; note: nearly all actives have a fitted effect of over 50% in size; note: potency is the fitted concentration of half-maximal effect)
In short: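 Decreased RORE-driven luciferase luminescence indicates antagonism. Tet-on RORγ CHO cells received compound, then 1 uM final doxycycline 2 h later; signal read after 16 h incubation.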

[14] = qHTS assay to identify small molecule agonists of the AP-1 signaling pathway - cell viability counter screen (AID 1159525; calls by dose curve; note: nearly all actives have a fitted effect of over 55% in size)
In short: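 AP-1-bla ME-180 cells in Opti-MEM with 0.5% dialyzed FBS, compound exposure 5 h at 37 C in 15-point titration. Viability read in the same wells as ATP content by CellTiter-Glo luminescence, normalised to tetra-n-octylammonium bromide and DMSO controls.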

[15] = target: Peroxisome proliferator-activated receptor delta (Homo sapiens) (UniProt Q03181); test: qHTS assay to identify small molecule agonists of the peroxisome proliferator-activated receptor delta (PPARd) signaling pathway (AID 743212; calls by dose curve)
In short: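 GeneBLAzer UAS-bla HEK293H cells carrying a PPARδ construct were exposed to compounds at 37 °C. Beta-lactamase activity was read by FRET fluorescence after 2 h at room temperature with LiveBLAzer B/G substrate.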

[16] = target: Peroxisome proliferator-activated receptor delta (Homo sapiens) (UniProt Q03181); test: qHTS assay to identify small molecule antagonists of the peroxisome proliferator-activated receptor delta (PPARd) signaling pathway (AID 743215; active = well fitted inhibition curve with a large enough effect in the signal ratio in the repeat runs, not every such curve was filed as active; the % refers to the signal ratio;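 note: cells stimulated with agonist L165041 at 300 nM final during compound exposure; series mostly up to about 62 µM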)
In short: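 Read-out is beta-lactamase FRET fluorescence, measured 2 h after substrate addition at room temperature. Beforehand, UAS-bla HEK293H cells carrying the PPARd reporter were exposed to compounds with L165041 at 300 nM final for 17 h at 37 C.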

[17] = target: Vitamin D3 receptor (Homo sapiens) (UniProt P11473); test: qHTS assay to identify small molecule agonists of the vitamin D receptor (VDR) signaling pathway (AID 743222; calls by dose curve)
In short: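 VDR-bla cells, 2,000/well; 4 h preincubation 37C; cpd (DMSO) 16 h; LiveBLAzer B/G substrate 2 h RT; fluorescence intensity read.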

[18] = target: Vitamin D3 receptor (Homo sapiens) (UniProt P11473); test: qHTS assay to identify small molecule antagonists of the vitamin D receptor (VDR) signaling pathway (AID 743223; active = well fitted inhibition curve with a large enough effect in the signal ratio in the repeat runs, not every such curve was filed as active; the % refers to the signal ratio)
In short: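 Reporter line VDR-bla; stimulus 1alpha,25-(OH)2 vitamin D3, 3 nM final; compound co-addition, 16 h 37C/5% CO2; LiveBLAzer B/G substrate 2 h RT; fluorescence intensity.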

[19] = qHTS assay to identify small molecule agonists of the AP-1 signaling pathway (AID 1159526; calls by dose curve)
[20] = qHTS assay to identify small molecule agonists of the NFkB signaling pathway - cell viability counter screen (AID 1159515; calls by dose curve; note: series mostly up to about 61 µM; nearly all actives have a fitted effect of over 55% in size)
In short: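 Luminescence from CellTiter-Glo (30 min, room temperature) gives viability, measured in the same wells as the beta-lactamase reporter read. Cells were NFkB-bla ME-180, 2,000 per well, treated 5 hr with compounds.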

Chain of Vitamin D3 receptor (Homo sapiens) (P11473 whole entry, looked up): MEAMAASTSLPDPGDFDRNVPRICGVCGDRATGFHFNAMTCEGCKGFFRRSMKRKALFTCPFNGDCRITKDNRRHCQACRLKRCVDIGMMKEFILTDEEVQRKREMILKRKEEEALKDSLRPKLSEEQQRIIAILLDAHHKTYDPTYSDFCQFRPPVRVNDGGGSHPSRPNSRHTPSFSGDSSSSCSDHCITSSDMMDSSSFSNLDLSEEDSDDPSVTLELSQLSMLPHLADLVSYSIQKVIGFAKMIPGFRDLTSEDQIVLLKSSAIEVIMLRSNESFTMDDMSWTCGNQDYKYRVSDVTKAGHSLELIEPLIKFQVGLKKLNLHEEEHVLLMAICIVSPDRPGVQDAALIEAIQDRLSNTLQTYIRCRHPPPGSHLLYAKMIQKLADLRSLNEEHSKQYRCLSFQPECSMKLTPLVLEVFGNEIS
Chain of Bile acid receptor (Homo sapiens) (Q96RI1 whole entry, looked up): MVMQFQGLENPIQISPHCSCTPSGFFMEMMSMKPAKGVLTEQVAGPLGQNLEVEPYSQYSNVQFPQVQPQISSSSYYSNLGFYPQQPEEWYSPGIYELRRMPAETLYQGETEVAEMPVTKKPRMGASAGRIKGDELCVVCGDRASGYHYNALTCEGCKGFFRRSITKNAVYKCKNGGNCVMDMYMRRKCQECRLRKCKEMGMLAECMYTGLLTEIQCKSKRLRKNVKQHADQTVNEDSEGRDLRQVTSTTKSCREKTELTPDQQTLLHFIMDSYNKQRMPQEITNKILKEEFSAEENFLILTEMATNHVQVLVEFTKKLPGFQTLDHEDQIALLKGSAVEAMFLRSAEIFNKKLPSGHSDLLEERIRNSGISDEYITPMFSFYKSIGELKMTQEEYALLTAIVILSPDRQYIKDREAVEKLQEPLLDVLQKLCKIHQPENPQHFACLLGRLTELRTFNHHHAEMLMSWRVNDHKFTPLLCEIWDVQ
Chain of Peroxisome proliferator-activated receptor delta (Homo sapiens) (Q03181 whole entry, looked up): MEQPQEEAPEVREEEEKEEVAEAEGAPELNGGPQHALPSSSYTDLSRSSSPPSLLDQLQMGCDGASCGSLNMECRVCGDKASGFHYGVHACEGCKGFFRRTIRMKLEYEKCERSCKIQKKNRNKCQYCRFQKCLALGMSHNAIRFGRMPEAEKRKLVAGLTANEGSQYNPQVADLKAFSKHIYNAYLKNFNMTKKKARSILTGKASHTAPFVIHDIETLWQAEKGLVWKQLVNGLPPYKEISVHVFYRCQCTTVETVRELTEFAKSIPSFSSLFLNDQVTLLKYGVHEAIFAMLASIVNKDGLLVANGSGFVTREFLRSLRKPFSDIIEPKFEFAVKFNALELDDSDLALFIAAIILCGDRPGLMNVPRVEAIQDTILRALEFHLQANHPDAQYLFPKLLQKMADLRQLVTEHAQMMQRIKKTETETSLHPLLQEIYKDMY

SMILES | Potency [1] | Potency [2] | outcome [3] | Potency [4] | outcome [5] | Potency [6] | outcome [7] | outcome [8] | outcome [9] | outcome [10] | outcome [11] | Potency [12] | Potency [13] | outcome [14] | Potency [15] | outcome [16] | outcome [17] | outcome [18] | Potency [19] | outcome [20]
CC(CC(C#N)(c1ccccc1)C(C)C)N(C)C (stereo not drawn) | inactive | inactive | inactive | inactive | inactive | inactive | inactive | inactive | inactive | inactive | inactive | inactive | inactive | inactive | – | – | – | – | – | –
CCOCCn1c(N2CCCN(C)CC2)nc2ccccc21 | inactive | inactive | – | – | – | – | inactive | inactive | inactive | inactive | inactive | inactive | inactive | inactive | inactive | inactive | inactive | inactive | inactive | –
Clc1cccc(C(c2ccc3nc[nH]c3c2)n2ccnc2)c1 (stereo not drawn) | inactive | inactive | inactive | inactive | inactive | inactive | inactive | inactive | inactive | inactive | inactive | inactive | inactive | inactive | inactive | inactive | inactive | inactive | inactive | –
CC(C)CCCCCCCOC(=O)c1ccc(C(=O)OCCCCCCCC(C)C)c(C(=O)OCCCCCCCC(C)C)c1 | inactive | inactive | – | inactive | – | inactive | inactive | inactive | inactive | inactive | inactive | inactive | inactive | inactive | inactive | inactive | inactive | – | inactive | –
CC(C)C[C@H](NC(=O)[C@H](Cc1ccccc1)NC(=O)c1cnccn1)B(O)O | – | – | – | – | – | 298 nM (active) | – | inactive | inactive | inactive | inactive | 66.8 nM (active) | 47.3 nM (active) | inactive | – | – | – | – | inactive | –
Cc1cc(C)n(CO)n1 | inactive | inactive | inactive | inactive | inactive | inactive | inactive | inactive | – | inactive | inactive | inactive | inactive | inactive | inactive | inactive | inactive | – | inactive | inactive
Clc1cc(Cl)c2c(c1)N=C1CCCCCN1C2 | inactive | – | inactive | inactive | – | inactive | inactive | inactive | inactive | inactive | inactive | inactive | inactive | – | inactive | inactive | inactive | inactive | inactive | –
CCC(=O)O[C@]1(C(=O)COC)[C@@H](C)C[C@H]2[C@@H]3CCC4=CC(=O)C=C[C@]4(C)C3(F)[C@@H](O)C[C@@]21C (stereo partly drawn) | inactive | inactive | inactive | inactive | – | inactive | inactive | inactive | inactive | inactive | inactive | inactive | inactive | inactive | inactive | inactive | inactive | inactive | inactive | –
CC1(C)[C@@H]2CC[C@]3(C2)[C@@H]1C(=O)CCC3(C)C | inactive | inactive | inactive | inactive | – | inactive | inactive | inactive | – | inactive | inactive | inactive | inactive | – | inactive | inactive | inactive | inactive | – | inactive
CCC(C(=O)O)c1ccc(N2Cc3ccccc3C2=O)cc1 (stereo not drawn) | inactive | inactive | – | inactive | – | – | inactive | inactive | – | inactive | inactive | inactive | inactive | – | inactive | inactive | inactive | inactive | inactive | inactive
CC(=O)Nc1ccccc1O | inactive | inactive | inactive | inactive | inactive | inactive | inactive | inactive | – | inactive | inactive | inactive | inactive | inactive | – | – | inactive | inactive | inactive | inactive
